Reference: PubChem BioAssay

Tested on: Inhibin beta A chain (activin A)
Test: INHBA (activin A) binders on microarrays, primary screen, biochemical, small-molecule microarray, 635 nm fluorescence scan (AID 1107);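 also: mouse activin A protein probed at 4.33 µg/mL on printed slides; score merges bound-protein fluorescence near 667 nm with spot signal-to-noise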
Details: small-molecule microarray binding, higher = more signal

| SMILES | composite z-score |
| --- | --- |
| COc1cc2c(cc1O)C(c1ccc(CN3CCCC3)cc1)N(Cc1cc3c(cc1Br)OCO3)CC2 (stereo unspecified) | 0.992 |
| CCCC[C@@H]1C[C@H]1[C@@H](NC(=O)c1cccs1)c1ccccc1C(F)(F)F | 0.978 |
| CCOC(=O)C1=C[C@@H](c2ccccc2)N(S(=O)(=O)c2ccc(C)cc2)[C@H]1c1ccc(OC)cc1 | 1.25 |
| C=CCC(OC(C)=O)[C@@H]1[C@@H](N(Cc2ccc(-c3cccc(C(F)(F)F)c3)o2)C(=O)Cc2ccc(OC)cc2)c2cc(OCCCO)ccc2N1C(=O)c1ccc(-c2ccccc2)cc1 (stereo partly specified) | 1.39 |
| C=CC[C@@H](OC(=O)Nc1ccc(SC)cc1)c1ccc(O)c(F)c1 | 0.77 |
| CCCCC=C[C@@H](NC(=O)OCc1ccccc1Cl)c1ccccc1 | 0.709 |
| C=CCC(OC(C)=O)[C@@H]1[C@@H](N(Cc2cccc3ccccc23)C(=O)Cc2ccc(OC)cc2)c2cc(OCCCO)ccc2N1C(=O)c1ccc(-c2ccccc2)cc1 (stereo partly specified) | 1.43 |
| CCCC=C(CCC)[C@@H](NP(=O)(c1ccccc1)c1ccccc1)c1ccc(-c2ccccc2)cc1 | 0.479 |
| COCCCNC(=O)[C@@]1(CCC(=O)OC(C)(C)C)N=C(c2ccc(OCCCO)cc2)O[C@H]1c1ccccc1N=[N+]=[N-] | 0.739 |
| O=C(Cc1ccccc1)[C@H]1C2C=CCCC(c3ccccc3)=C2CN1Cc1ccccc1 (stereo partly specified) | 0.707 |
| COC(=O)[C@@]1(Cc2ccc(F)cc2)[C@H]2c3cc(C(=O)N4CCCC4)n(Cc4ccc(C)c(F)c4F)c3C[C@H]2CN1C(=O)c1ccccc1 | 1.42 |
| COc1ccc(C#Cc2ccc3c(c2)[C@]2(C(=O)N3)[C@H](C(=O)O)[C@H]3C(=O)O[C@H](c4ccccc4)[C@H](c4ccccc4)N3[C@@H]2c2ccc(O)cc2)cc1 | 0.0045 |
| CCC#CCN(Cc1ccccc1Br)[C@H](/C=C/C1CC1)[C@@H](O)Cc1ccccc1 | 0.384 |
| COC(=O)[C@@]1(Cc2ccccc2)[C@H]2c3cc(C(=O)N(C)C)n(Cc4ccc(C)o4)c3C[C@H]2CN1C(=O)c1ccccc1 | 1.44 |
| CC(C)NC(=O)[C@@]1(C)c2ccccc2C(=O)N(Cc2ccc(OC(F)(F)F)cc2)[C@H]1c1ccc(CO)cc1 | -1.03 |
| COc1ccc([Si](C)(C)[C@@H]2[C@@H](CC(=O)N3CCC[C@H]3CO)O[C@]3(C(=O)N(Cc4cccc(N5C(=O)COc6ccccc65)c4)c4ccccc43)[C@H]2C)cc1 | 0.615 |
| CCCC[C@@H](O)C1=C(COC)C[C@H]2C(=O)N(C)C(=O)[C@H]2[C@H]1CO | 0.581 |
| COc1ccc([Si](C)(C)[C@@H]2[C@@H](CC(=O)N(CCO)Cc3ccccc3)O[C@]3(C(=O)N(Cc4cccc(N5CCCCC5=O)c4)c4ccccc43)[C@H]2C)cc1 | 0.493 |

| SMILES | composite z-score |
| --- | --- |
| COc1ccc(CCNC(=O)[C@@]2(Sc3ccc(C)cc3)CC(=O)N(Cc3ccccc3C(F)(F)F)[C@@H]2c2ccc(CO)cc2I)cc1 | 0.67 |
| [N-]=[N+]=Nc1ccccc1[C@@H]1OC(c2ccc(OCCCO)cc2)=N[C@]1(Cc1ccccc1)C(=O)N1CCCCC1 | 0.441 |
| Cc1ccc(S[C@]2(C(=O)NCc3ccccc3)CC(=O)N(C3CCCCC3)[C@@H]2c2ccc(CO)cc2I)cc1 | -0.0734 |
| COc1ccc([Si](C)(C)[C@H]2[C@H](CC(=O)N(CCO)Cc3ccccc3)O[C@@]3(C(=O)N(C)c4c(Br)cc(C)cc43)[C@@H]2C)cc1 | 0.611 |
| [N-]=[N+]=Nc1ccccc1[C@@H]1OC(c2ccc(OCCCO)cc2)=N[C@]1(Cc1ccccc1)C(=O)O | 1.2 |
| CCCC1(C(=O)OC)C=C2C(=C(C)C(=O)C2C)CN1 (stereo unspecified) | 1.57 |
| COCC(=C=CC[C@H](O)c1ccccc1OCCO)C[C@H](O)c1ccccn1 | 0.41 |
| Oc1ccc2cc[n+](Cc3cc4c(cc3Br)OCO4)cc2c1 | 0.398 |
| CC(C)[Si]1(C(C)C)OCc2cc(C3CC3)nc(-c3ccc(Oc4ccccc4)cc3)c21 | 0.228 |
| [N-]=[N+]=Nc1ccccc1C[C@]1(C(=O)N2CCOCC2)COC(c2ccc(OCCCO)cc2)=N1 | 0.959 |
| [N-]=[N+]=Nc1ccccc1C[C@@]1(C(=O)NCCN2CCOCC2)N=C(c2ccc(OCCCO)cc2)O[C@@H]1c1ccccc1N=[N+]=[N-] | 0.691 |
| CCCCC(CC)C(O)C1C=CC2C(=O)N(C)C(=O)C2N1Nc1ccccc1 (stereo unspecified) | 0.864 |
| O=C1N(CCS(=O)(=O)c2ccccc2)c2ccccc2[C@H]2OC(c3ccc(OCCCO)cc3)=N[C@@]12Cc1ccccc1 | 1.04 |
| COc1ccc(C#Cc2ccc3c(c2)[C@]2(C(=O)N3)[C@H](c3ccc(O)cc3)N3[C@H](c4ccccc4)[C@H](c4ccccc4)OC(=O)[C@H]3[C@@H]2C(=O)Nc2nc3ccccc3s2)cc1 | -0.604 |
| CCOc1cc(C(O)C2C=CC3C(=O)NC(=O)C3N2Nc2ccc(Cl)cc2Cl)ccc1O (stereo unspecified) | 1.37 |
| Cc1ccc(S[C@]2(C(=O)NCC(F)(F)F)CC(=O)N(Cc3cc(C(F)(F)F)cc(C(F)(F)F)c3)[C@@H]2c2ccc(CO)cc2I)cc1 | 0.948 |
| C=CCC(OC(C)=O)[C@@H]1[C@@H](N(Cc2cc3ccccc3o2)C(=O)Cc2ccc(F)cc2)c2cc(OCCCO)ccc2N1C(=O)Cc1ccc2ccccc2c1 (stereo partly specified) | 0.779 |
| CO[C@H]1O[C@H](CO)[C@@H](OC(=O)Nc2ccccc2)[C@H](OC(=O)c2cc3ccccc3[nH]2)[C@H]1OC(=O)c1cc2ccccc2[nH]1 | 0.9 |
